Among the data in PubChem BioAssay (NCI) are growth values, retold here.

Assay in all cases: NCI-60 one-dose screen, 48 h (100 = growth as untreated, 0 = no growth, -100 = all killed)
The subject of one assay is DU-145 prostate. The following applies: 10 µM unless noted.
The next assay has as its system K-562 leukemia. The following applies: 10 µM unless noted.
A further assay deals with MALME-3M melanoma. To be noted: 10 µM unless noted.
Another assay concerns MDA-MB-231 breast. To be noted: 10 µM unless noted.
The next assay deals with RXF 393 renal. The following applies: 10 µM unless noted.
In another assay the test system is SF-268 CNS. To be noted: 10 µM unless noted.
For the next assay, the system named is SF-295 CNS. The following applies: 10 µM unless noted.
The test system of the next assay is SF-539 CNS. To be noted: 10 µM unless noted.
The subject of the next assay is UACC-257 melanoma. The following applies: 10 µM.
For the next assay, the system named is M14 melanoma. To be noted: 10 µM unless noted.

The structures appear in SMILES notation. Compounds without any hit were thinned out: in the full panel of roughly 83,000, 20% have a hit.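 A percent growth of 40 corresponds to 60% growth inhibition; 0 means no net growth; -100 means all cells died. Active threshold: below 10.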 Values without a mark were called inactive. Calls of active or inactive are those of the source.

As for `N/C(=N\OC(=O)CSc1nc2ccccc2s1)c1ccc2ccccc2c1`, the growth with DU-145 prostate is 103%; in the assay on K-562 leukemia, 102%; in the assay on MALME-3M melanoma, 105%; in the assay with MDA-MB-231 breast, 89.5%; in the assay on RXF 393 renal, 119%; in the assay with SF-268 CNS, 98.2%. The growth is 103% with SF-295 CNS, 95.2% in the assay on SF-539 CNS, 105% with UACC-257 melanoma and 98.6% in the assay with M14 melanoma.
For the compound `COc1cc2cc(Oc3ccc(NC(=O)Nc4cc(C(F)(F)F)cc(C(F)(F)F)c4)cc3)c(C)nc2cc1OCCN(C)C`, the growth in the assay on DU-145 prostate is 120%; in the assay with K-562 leukemia it was 106%; in the assay with MALME-3M melanoma, 106%; with MDA-MB-231 breast it was 104%; with RXF 393 renal, 112%; in the assay on SF-268 CNS, 106%. For the same compound, the growth in the assay with SF-295 CNS is 103%; in the assay on SF-539 CNS it was 100%; with UACC-257 melanoma, 103%; in the assay with M14 melanoma it was 107%.
Take `CCNC(=NCCCN(C)C)N/C(N)=N/c1nc2ccccc2s1`: the growth is 99.5% with DU-145 prostate; 65.9% in the assay with K-562 leukemia; 97% with MALME-3M melanoma; 73.6% in the assay on MDA-MB-231 breast; 65.4% with RXF 393 renal; 94.8% in the assay on SF-268 CNS. Besides, the growth was 92.4% in the assay with SF-295 CNS, 82.9% in the assay with SF-539 CNS, 104% in the assay with UACC-257 melanoma and 97% with M14 melanoma.
For the compound `CN1CCN(c2ccc(C(=O)Nc3cccc(-c4cn(-c5ccc(S(N)(=O)=O)cc5)nn4)c3)cc2C(F)(F)F)CC1`, the growth with DU-145 prostate is 92.5%; with K-562 leukemia it was 9.33% (active); with MALME-3M melanoma it was 71.4%; with MDA-MB-231 breast it was 63.6%; with RXF 393 renal it was 6.63% (active); with SF-268 CNS, 82.9%. Also, the growth in the assay with SF-295 CNS is 90.4%; in the assay on SF-539 CNS it was 46.2%; in the assay with UACC-257 melanoma it was 95.8%; in the assay with M14 melanoma, 82.2%.
As for `COc1ccc(S(=O)(=O)n2cc(C=O)c3ccccc32)c(OC)c1`, the growth in the assay on DU-145 prostate was 103%; with K-562 leukemia, 14.4%; in the assay on MALME-3M melanoma, 79.7%; in the assay on MDA-MB-231 breast, 95.5%; with RXF 393 renal, 95.3%; in the assay on SF-268 CNS it was 73.6%. Besides, the growth was 99.9% with SF-295 CNS, 78.6% in the assay on SF-539 CNS, 82.5% in the assay with UACC-257 melanoma and 52.8% with M14 melanoma.
Regarding `CN(C)C(=O)c1ccccc1-n1cnc2ccccc2c1=O`, the growth with DU-145 prostate was 105%; with K-562 leukemia, 108%; in the assay with MALME-3M melanoma, 103%; in the assay on MDA-MB-231 breast, 100%; in the assay with RXF 393 renal, 107%; in the assay on SF-268 CNS it was 94.6%. Also, the growth with SF-295 CNS is 103%; in the assay with SF-539 CNS, 95.5%; in the assay with UACC-257 melanoma, 98.5%; in the assay on M14 melanoma, 101%.
Take `CCN1C(=O)N(CC)C2SC(N/N=C/c3cccs3)=NC21` (stereo not given): the growth with DU-145 prostate was 14.6%; with K-562 leukemia it was 11.5%; with MALME-3M melanoma it was 66.4%; in the assay with MDA-MB-231 breast, 24.5%; in the assay with RXF 393 renal, 72.5%; with SF-268 CNS, 35.7%. Moreover, the growth was 17.1% in the assay on SF-295 CNS, -9.73% (active) with SF-539 CNS, 54.2% in the assay on UACC-257 melanoma and 6.49% (active) in the assay on M14 melanoma.
On to `O=C1c2c(c3c4cc(Br)ccc4[nH]c3c3ccc4ccccc4c23)C(=O)N1CCN1CCCCC1`, for which the growth in the assay on DU-145 prostate was 22.9%; in the assay with K-562 leukemia it was -50.3% (active); in the assay on MALME-3M melanoma, 68.1%; with MDA-MB-231 breast it was 77.7%; in the assay with RXF 393 renal, 59.5%; with SF-268 CNS it was 38.4%. In addition, the growth was 23.7% with SF-295 CNS, 38.7% with SF-539 CNS, 93% in the assay with UACC-257 melanoma and 20% with M14 melanoma.
For the compound `COc1ccc(NS(=O)(=O)c2ccc(-c3cnc(C4CC4)o3)cc2)cc1Cl`, the growth was 24.1% in the assay with DU-145 prostate; 10.1% with K-562 leukemia; 50% in the assay on MALME-3M melanoma; 41.9% with MDA-MB-231 breast; 0.101% (active) in the assay with RXF 393 renal; 66.1% in the assay on SF-268 CNS. For the same compound, the growth in the assay with SF-295 CNS was 10.6%; in the assay with SF-539 CNS, 13.3%; in the assay on UACC-257 melanoma, 66.9%; with M14 melanoma, 21.1%.
With `CCCCCCNC(=O)Oc1ccc(/C(=C(\C)c2ccc(OC)cc2)c2ccc(OCCN(C)C)cc2)cc1`, the growth was 96.8% in the assay with DU-145 prostate; 9.79% (active) in the assay with K-562 leukemia; 1.42% (active) in the assay on MALME-3M melanoma; 71.8% in the assay with MDA-MB-231 breast; 52.1% in the assay with RXF 393 renal; 78.3% with SF-268 CNS. The growth in the assay on SF-295 CNS is 80.8%; with SF-539 CNS, 45.3%; in the assay on UACC-257 melanoma, 9.83% (active); in the assay on M14 melanoma it was 6.24% (active).
With `CCNCc1c(-c2cccc(OC(F)(F)F)c2)[nH]c2ccc(N3CCCC3)cc2c1=O`, the growth was 15% in the assay with DU-145 prostate; 6.77% (active) in the assay on K-562 leukemia; 39.5% in the assay with MALME-3M melanoma; 20% in the assay on MDA-MB-231 breast; -9.04% (active) in the assay with RXF 393 renal; 45.1% in the assay with SF-268 CNS. Further, the growth is 3.08% (active) in the assay with SF-295 CNS, 2.73% (active) in the assay on SF-539 CNS, 62.2% with UACC-257 melanoma and -0.303% (active) with M14 melanoma.
For the compound `CCCCCCNC(=O)Oc1ccc(/C(=C(\C)c2ccc(Cl)cc2)c2ccc(OCCN(C)C)cc2)cc1`, the growth is 83.4% in the assay with DU-145 prostate; 4.21% (active) in the assay with K-562 leukemia; -33.7% (active) with MALME-3M melanoma; 58.5% with MDA-MB-231 breast; 46% with RXF 393 renal; 65.4% in the assay on SF-268 CNS. For the same compound, the growth was 84.8% in the assay with SF-295 CNS, 42% in the assay with SF-539 CNS, 18.9% in the assay with UACC-257 melanoma and 3.61% (active) in the assay on M14 melanoma.
Turning to `CS(=O)(=O)c1ccc2c(c1)c1c(n2Cc2ccc(Cl)cc2)CCCC1`, the growth with DU-145 prostate is 86.7%; in the assay with K-562 leukemia, 32.6%; with MALME-3M melanoma, 74.4%; in the assay with MDA-MB-231 breast, 66.1%; in the assay with RXF 393 renal, 73.4%; with SF-268 CNS, 86.6%. The growth in the assay with SF-295 CNS was 67%; in the assay on SF-539 CNS, 81.1%; with UACC-257 melanoma it was 92.1%; with M14 melanoma, 75.6%.
Turning to `C/C(=N/Nc1nc(N/N=C(/C)c2ccc([N+](=O)[O-])cc2)nc(N2CCOCC2)n1)c1ccc([N+](=O)[O-])cc1`, the growth is 81% with DU-145 prostate; 79.7% in the assay with K-562 leukemia; 69.4% with MALME-3M melanoma; 43.5% in the assay on MDA-MB-231 breast; 69.2% with RXF 393 renal; 96% in the assay with SF-268 CNS. For the same compound, the growth with SF-295 CNS is 66.5%; in the assay on SF-539 CNS it was 15.5%; with UACC-257 melanoma it was 99.2%; with M14 melanoma it was 74.5%.
Consider `C=CCn1c(SCC(=O)c2ccc(OC)cc2)nnc1-c1ccc(OC)cc1`, for which the growth in the assay with DU-145 prostate is 99.8%; in the assay on K-562 leukemia it was 94.7%; in the assay on MALME-3M melanoma, 96.4%; with MDA-MB-231 breast, 94.9%; in the assay with RXF 393 renal, 87.9%; with SF-268 CNS, 95.2%. Moreover, the growth in the assay with SF-295 CNS was 97.7%; in the assay on SF-539 CNS, 100%; with UACC-257 melanoma, 96.8%; with M14 melanoma it was 90.9%.
Consider `Oc1ccc(CSc2nnc(-c3ccncc3)o2)c2cccnc12`, for which the growth with DU-145 prostate was 26%; in the assay with K-562 leukemia, 14.7%; with MALME-3M melanoma it was 2.27% (active); with MDA-MB-231 breast, 24.5%; in the assay on RXF 393 renal, 7.2% (active); in the assay on SF-268 CNS, 26.3%. The growth in the assay with SF-295 CNS was 3.07% (active); in the assay on SF-539 CNS it was 18%; in the assay with UACC-257 melanoma, -2.73% (active); in the assay on M14 melanoma, 25.4%.
